Rows were chosen to be rich in hits. Some 18% of all compounds tested hit in one or more screens of this group.
IL-1B inflam inh – inhibitors of inflammasome signaling (IL-1 beta secretion); THP-1 LPS/ATP IL-1B secretion, AlphaLISA, 16 h; stronger effect = lower value; activity change, % at 57.5 µM; hit rate 4.7% among 360,000; in the data active = activity change below about -50%; inconclusive = mostly about -30% to -49%
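THP-1 cells pretreated 1 hr with compounds (up to 57.5 uM final), then stimulated with LPS (250 ng/mL final) plus ATP (1.25 mM final); secreted IL-1B measured by AlphaLISA after 16 hr, decreased signal indicating inhibition.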
Six1-Eya2 blk – blocks human Six1 binding to Eya2 | AlphaScreen GST-Six1/His-Eya2 binding, biochemical; stronger effect = lower value | activity change, % (test concentration not listed) | hit rate 0.56% among 360,000 | AID 651725; in the data active = activity change below about -65%; inconclusive = mostly about -30% to -63%
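Six1/Eya2 binding was read as AlphaScreen signal after compounds were pinned into GST-Six1 plus His-tagged Eya2 (5X stock 250/500 nM) in pH 8.0 Tris/NaCl/TCEP buffer, beads added, then incubated 1 h, 37 C, dark.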
TDP1 block – TDP1 (human) enzyme inhibition; recombinant TDP1, AlphaScreen DNA substrate cleavage; hit rate 0.28% among 350,000; Potency, µM (titrated, usually from 130 µM), inactives show top-dose activity change, negative = inhibition, most hits filed as inhibitors; AID 485290; also: potency is read from the fitted curve at half-maximal effect; nearly all actives have a fitted effect of over 40% in size
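Enzyme-compound mixtures sat 15 min at room temperature, followed by a 5 min reaction with 15 nM final substrate and 10 min with AlphaScreen beads. Recombinant human Tdp1 was used at 1 nM final.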
CtBP-E1A blk – CtBP/E1A binding inhibition; activity change, % (test concentration not listed); hit rate 0.49% among 340,000; AlphaScreen GST-E1A/His-CtBP binding, 1536-well; stronger effect = lower value; in the data active = activity change below about -65%; inconclusive = mostly about -30% to -63%
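Steps: dispense buffer (Tris pH 8.0, NaCl 300 mM, TCEP 1 mM, BSA, Tween 20); add 5X protein mix (GST-E1A, His-CtBP, 125 nM each); pin 23 nL compound; 2 h at 37 °C, dark; add 5X beads (50 ug/mL); 1 h; read.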
DT40 TDP1 no CPT – qHTS for Inhibitors of human tyrosyl-DNA phosphodiesterase 1 (TDP1): qHTS in cells in absence of CPT. DT40 Tdp1-/- hTDP1 cells, no CPT, ATP luminescence, 48 h. Potency, µM (top dose mostly 46.2 µM), for inactives: at the top dose activity change, negative = growth inhibition, actives largely listed as inhibitors. hit rate 15% among 420,000; also: potency is read from the fitted curve at half-maximal effect; nearly all actives have a fitted effect of over 55% in size
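Cells were dispensed at 400 per well, compounds added by pin tool, plates incubated ≥48 hr at 37 °C, then CellTiter-Glo added for 30 min at room temperature before luminescence reading. Line: DT40 Tdp1-/- complemented with hTDP1; camptothecin omitted.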
TDP1 cell CPT – DT40-hTDP1 cell growth loss with CPT; chicken DT40 Tdp1-/-;hTDP1 cells + 20 nM CPT, ATP luminescence, 48 h; AID 686979; Potency, µM (series often up to 46.2 µM), for the others: top-dose activity change, negative = growth inhibition, actives largely listed as inhibitors; hit rate 12% among 420,000; also: potency is read from the fitted curve at half-maximal effect; nearly all actives have a fitted effect of over 55% in size
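Chicken DT40 Tdp1-/- cells complemented with human TDP1, 400 cells/well, exposed to compounds plus 20 nM camptothecin for at least 48 h at 37 C; viability read as ATP content by CellTiter-Glo luminescence.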
* marks the source's active call; other numbers are inactive results; ? = inconclusive; / = not tested or not shown; ! = not active in a repeat; [ ] = another dose, or the depositor's remark. Unless noted, calls follow the shape of the dose curve; as a rule, active = well fitted curve in the direction sought with a large enough effect; inconclusive = small, poorly fitted or top-dose-only effect, or another doubt; inactive = no such curve, though single readings can be large; an effect the other way counts as inactive or inconclusive. % is scaled to controls: 0 for no effect and ±100 for the full control effect.

SMILES	IL-1B inflam inh	Six1-Eya2 blk	TDP1 block	CtBP-E1A blk	DT40 TDP1 no CPT	TDP1 cell CPT
CC(=O)C1=C(C)NC(SCC(N)=O)=C(C#N)C1c1ccco1 (stereo unspecified)	-12	2	6%	-29	20%	26%
O=C(C[C@H]1C[C@H](C(=O)N2CCOCC2)[C@@]2(CCC3CCCC3)c3[nH]c4cc(-c5ccco5)ccc4c3CCN2C1=O)NCCN1CCOCC1	-13	-14	4%[56.1 µM]	-19	?	23µM*
COC(=O)c1ccc(NC(=S)NC(=O)c2cccnc2)cc1	25	3	2%	7	-12%	-18%
CN1CCN(c2ncnc3ccc(-c4cccnc4)cc23)CC1	/	/	/	/	?	16µM*
COc1cc(N=c2ssnc2Cl)c(OC)cc1Cl	-88*	-5	10%	?	2.6µM*	2.6µM*
CC1(C)C[C@H](O)[C@]2(CO)[C@H](O)C[C@]3(C)C(=CCC4[C@@]5(C)CC[C@H](O)C(C)(C)C5CC[C@]43C)[C@@H]2C1 (stereo partly specified)	15	2	-6%	4	23µM*	?
O=C(C[C@H]1C[C@H](C(=O)N2CCOCC2)[C@@]2(CCC3CCCC3)c3[nH]c4ccc(Cl)cc4c3CCN2C1=O)NCCCn1ccnc1	-59*	-10	3%[56.1 µM]	-8	?	?
CCCCCCCCN1C(=O)[C@H](CC(=O)NCCC(C)C)C[C@@]2(C(=O)OC)CC(C)(C)CC=C12	-7	-1	/	-1	?	?
C=CC(C)(C)c1[nH]c2ccccc2c1C1=C(O)C(=O)C(c2c[nH]c3c(CC=C(C)C)cccc23)=C(O)C1=O	/	/	?	/	13µM*	13µM*
O=c1[nH]c(CN2CCCCC2)nc2c1C1(CCCCC1)Cc1ccccc1-2	14	-4	9%	-4	13µM*	13µM*
CCOc1ccc(CCNC(=O)Cc2ccc(NC(=O)C3=C(C)OCCS3)cc2)cc1	-1	-5	4%	/	?	?
CC(C)CC(=O)NC(=S)N1CCCCCC1	1	6	3%	7	-11%	-1%
COc1ccccc1-c1ccnc(-n2ncc(C(=O)NCc3ccncc3)c2C)n1	/	/	/	/	-27%	-9%[9.04 µM]
COc1cc(NC(=O)C2CCC(CNc3c(N4CCC(C)CC4)c(=O)c3=O)CC2)cc(OC)c1 (stereo unspecified)	-62*!	-27	3%	-22	-7%	?
CCOc1ccccc1NC(=O)c1cnccn1	-59*	5	/	2	-12%	4%
C=CCc1c(C)nc(-c2ccccc2)nc1Nc1ccc(O)cc1	-97*	0	0%	-9	15µM*	?
CC12c3ccccc3C(c3ccccc31)C1C(=O)N(Cc3cccnc3)C(=O)[C@H]12 (stereo partly specified)	-10	-9	0%	-8	?	18µM*
Cc1cccc(/C=N/NC(=O)Cc2ccc(Cl)cc2)c1O	98	7	/	/	?	18µM*
C/C(CCC(=O)OC[C@@H]1O[C@H](C#Cc2ccccc2)C=C[C@@H]1Oc1ccc(C)cc1)=N/O[C@@H](C)c1cc(-c2c(C)cc(C)cc2C)no1	/	/	7%[21 µM]	/	/	/
O=C1c2cccc(-c3ccc(C(F)(F)F)cc3)c2C2CCCCN12 (stereo unspecified)	48	-4	/	1	?	?
COc1ccc(Nc2c(-c3ccsc3)nc3nc(C)cc(C)n23)cc1	/	/	10%	/	?	?
CCNC(=O)c1ccc(NS(=O)(=O)c2ccccc2)cc1	0	7	6%	7	-26%	-8%
Cc1ccc(S(=O)(=O)NCCc2cn3c(C)csc3n2)cc1	/	/	5%	/	-24%	0%
Cc1ccc(O)c(-c2cc(C(F)(F)C(F)F)nc(-c3ccccc3)n2)c1	11	16	0%	-1	?	-11%
Cc1c(C(=O)Nc2nnc(C(F)(F)F)s2)oc2ccccc12	-8	-7	2%	-17	?	?
Cc1ccc(NC(=O)Nc2cccnc2)cc1NC(=O)Nc1cccnc1	-4	-4	3%	/	9.2µM*	13µM*
O=C(Nc1ccncc1)C1CCN(S(=O)(=O)c2ccc(Cl)c(C(F)(F)F)c2)CC1	?	3	0%	0	15µM*	16µM*

Screening data: PubChem BioAssay, National Center for Advancing Translational Sciences (NCATS)
